Test results published in PubChem BioAssay (NCI).
This is part of a sample that, as a whole, favours compounds with a hit. Of some 83,000 tested, about 20% had one in any assay.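 Single-concentration screen, 48 h exposure, 96-well plates. Endpoint: percent growth. Below 10 = active.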 The source made the active and inactive calls.

Experiments:
Test in all cases: NCI-60 one-dose screen, 48 h (100 = growth as untreated, 0 = no growth, -100 = all killed)
SR leukemia = details: 10 µM unless noted
RPMI-8226 leukemia = details: 10 µM unless noted
OVCAR-8 ovarian = details: 10 µM unless noted
OVCAR-5 ovarian = details: 10 µM unless noted
OVCAR-4 ovarian = details: 10 µM unless noted
SK-OV-3 ovarian = details: 10 µM unless noted
IGROV1 ovarian = details: 10 µM unless noted
OVCAR-3 ovarian = details: 10 µM unless noted
NCI/ADR-RES ovarian = details: 10 µM unless noted
HS 578T breast = details: 10 µM

Measured: growth

O=C1CC(c2ccc(Cl)cc2)c2ncn(-c3cccc(Cl)c3)c2N1 (configuration not stated)
inactive: SR leukemia 27.3% | RPMI-8226 leukemia 58% | OVCAR-8 ovarian 56.5% | OVCAR-5 ovarian 96% | OVCAR-4 ovarian 87.2% | SK-OV-3 ovarian 47.8% | IGROV1 ovarian 59.8% | OVCAR-3 ovarian 13.3% | NCI/ADR-RES ovarian 26.5%

Cc1ccc(-c2cc3c(SCC(=O)Nc4cc(C(F)(F)F)ccc4Cl)nccn3n2)cc1
active: SR leukemia -10.2% | RPMI-8226 leukemia -12.5%
inactive: OVCAR-8 ovarian 33.1% | OVCAR-5 ovarian 84.7% | OVCAR-4 ovarian 38.1% | SK-OV-3 ovarian 84.3% | IGROV1 ovarian 52.7% | OVCAR-3 ovarian 82.3% | NCI/ADR-RES ovarian 42.5%

O=C1NC(=O)[C@@H](c2cn3c4c(cccc24)CCC3)[C@@H]1c1c[nH]c2ccccc12
active: SK-OV-3 ovarian -0.0481% | NCI/ADR-RES ovarian 9.44%
inactive: SR leukemia 13.8% | RPMI-8226 leukemia 22.8% | OVCAR-8 ovarian 11.3% | OVCAR-5 ovarian 48% | OVCAR-4 ovarian 55.4% | IGROV1 ovarian 27.7% | OVCAR-3 ovarian 18.4%

CCN(CC)CCNC(=O)c1c(C)[nH]c(/C=C2\C(=O)Nc3ccc(F)cc32)c1C
active: SR leukemia -9.44% | RPMI-8226 leukemia -10.3% | OVCAR-8 ovarian 1.47%
inactive: OVCAR-5 ovarian 35% | OVCAR-4 ovarian 23.9% | SK-OV-3 ovarian 26.9% | IGROV1 ovarian 24.6% | OVCAR-3 ovarian 67.9% | NCI/ADR-RES ovarian 18.4%

CC[C@H](CO)Nc1nc(NCc2ccccc2)c2ncn(C(C)C)c2n1
active: SR leukemia 7.1%
inactive: RPMI-8226 leukemia 85.5% | OVCAR-8 ovarian 63.8% | OVCAR-5 ovarian 50.9% | OVCAR-4 ovarian 73.2% | SK-OV-3 ovarian 102% | IGROV1 ovarian 49% | OVCAR-3 ovarian 65.2% | NCI/ADR-RES ovarian 71.4%

COc1cc2c(cc1OCCCN1Cc3ccc(OCCCCC(=O)N4CCC(CCN5CCCC5)CC4)cc3C1)N=C(N)C21CCCC1
active: SR leukemia 1.87%
inactive: RPMI-8226 leukemia 62.6% | OVCAR-8 ovarian 97.9% | OVCAR-5 ovarian 102% | OVCAR-4 ovarian 77% | SK-OV-3 ovarian 71.7% | IGROV1 ovarian 83% | OVCAR-3 ovarian 99.2% | NCI/ADR-RES ovarian 107%

Cn1c(=O)c(F)c(Nc2ccc(I)cc2F)c2c(=O)n(C[C@@H](O)CO)cnc21
inactive: SR leukemia 52.4% | RPMI-8226 leukemia 61.2% | OVCAR-8 ovarian 43.9% | OVCAR-4 ovarian 55.8% | SK-OV-3 ovarian 44.8% | IGROV1 ovarian 10.5% | OVCAR-3 ovarian 86.9% | NCI/ADR-RES ovarian 60.6%
active: OVCAR-5 ovarian 6.95%

COc1cc(NCCN(CC(C)C)CC(C)C)c2ncc(C)cc2c1
active: OVCAR-3 ovarian 1.71%
inactive: SR leukemia 76.3% | RPMI-8226 leukemia 62.6% | OVCAR-8 ovarian 68.7% | OVCAR-5 ovarian 111% | OVCAR-4 ovarian 34.6% | SK-OV-3 ovarian 88.8% | IGROV1 ovarian 76.5% | HS 578T breast 100% | NCI/ADR-RES ovarian 76.5%

C[C@@H](Oc1cc(-n2cnc3ccc(CN4CCN(C)CC4)cc32)sc1C(N)=O)c1ccccc1C(F)(F)F
inactive: RPMI-8226 leukemia 34.2% | OVCAR-5 ovarian 19.9% | OVCAR-4 ovarian 33.8% | IGROV1 ovarian 16.8% | OVCAR-3 ovarian 38% | NCI/ADR-RES ovarian 18.5%
active: SR leukemia -19.6% | OVCAR-8 ovarian 5.18% | SK-OV-3 ovarian -2.74%

CCc1nc2cc(/C=C/C(=O)NO)ccc2c(=O)n1CCc1ccc(OC)cc1
inactive: SR leukemia 14.3% | RPMI-8226 leukemia 10.3% | OVCAR-8 ovarian 15.3% | OVCAR-5 ovarian 24.2% | OVCAR-4 ovarian 39.1% | IGROV1 ovarian 40.9% | HS 578T breast 41.8%
active: SK-OV-3 ovarian 6.67% | OVCAR-3 ovarian -1.22% | NCI/ADR-RES ovarian 9.39%

Oc1ccc(C(c2ccc(O)cc2)C(Cl)(Cl)Cl)cc1
inactive: SR leukemia 87.8% | RPMI-8226 leukemia 83.4% | OVCAR-8 ovarian 103% | OVCAR-5 ovarian 88.5% | OVCAR-4 ovarian 94.2% | SK-OV-3 ovarian 118% | IGROV1 ovarian 93% | OVCAR-3 ovarian 105% | HS 578T breast 88.3% | NCI/ADR-RES ovarian 94.9%

C=C1C[C@H](O)[C@H](Br)C(C)(C)[C@@]12CCC(C)=C(Cl)C2
active: SR leukemia 5.02% | RPMI-8226 leukemia -18.2%
inactive: OVCAR-8 ovarian 29% | OVCAR-5 ovarian 43.3% | OVCAR-4 ovarian 27.3% | SK-OV-3 ovarian 12.1% | IGROV1 ovarian 40.1% | OVCAR-3 ovarian 35.2% | HS 578T breast 22.3% | NCI/ADR-RES ovarian 22.1%

C[C@H]1Oc2cc(cnc2N)-c2c(nn(C)c2C#N)CN(C)C(=O)c2ccc(F)cc21
active: SR leukemia 6.17%
inactive: RPMI-8226 leukemia 92.6% | OVCAR-8 ovarian 83.2% | OVCAR-5 ovarian 58.3% | OVCAR-4 ovarian 81.1% | SK-OV-3 ovarian 55.1% | IGROV1 ovarian 80.2% | OVCAR-3 ovarian 108% | NCI/ADR-RES ovarian 80.4%

O=C(NOC[C@H](O)CO)c1ccc(F)c(F)c1Nc1ccc(I)cc1F
inactive: SR leukemia 45.7% | RPMI-8226 leukemia 59.7% | OVCAR-8 ovarian 43.5% | OVCAR-4 ovarian 62% | SK-OV-3 ovarian 46.3% | IGROV1 ovarian 14.1% | OVCAR-3 ovarian 95.1% | NCI/ADR-RES ovarian 59.2%
active: OVCAR-5 ovarian 9.99%

COc1cc2c(cc1O)c(=O)n(CCN(C)C)c1c3cc4c(cc3ncc21)OCO4
inactive: HS 578T breast 11.4%
active: SR leukemia 4.06% | RPMI-8226 leukemia -30.3% | OVCAR-8 ovarian -9.58% | OVCAR-5 ovarian -1.62% | OVCAR-4 ovarian -1.86% | SK-OV-3 ovarian 3.14% | IGROV1 ovarian 0.0353% | OVCAR-3 ovarian -39.9% | NCI/ADR-RES ovarian -12.6%

Cc1c(N)ccc(-c2ccc(N)c(C)c2S(=O)(=O)O)c1S(=O)(=O)O
inactive: SR leukemia 102% | RPMI-8226 leukemia 107% | OVCAR-8 ovarian 107% | OVCAR-5 ovarian 101% | OVCAR-4 ovarian 112% | SK-OV-3 ovarian 111% | IGROV1 ovarian 110% | OVCAR-3 ovarian 124% | HS 578T breast 106% | NCI/ADR-RES ovarian 102%

C=CCN(/C=C1/C(=O)O[C@H](COC)[C@@]2(C)C1=C(O)C(=O)C1=C2[C@H](OC(C)=O)C[C@]2(C)C(=O)CC[C@@H]12)CC=C
active: SR leukemia 0.113% | SK-OV-3 ovarian -19.6% | IGROV1 ovarian -1.93%
inactive: RPMI-8226 leukemia 35.2% | OVCAR-8 ovarian 29.4% | OVCAR-5 ovarian 20.5% | OVCAR-4 ovarian 30.6% | OVCAR-3 ovarian 21% | NCI/ADR-RES ovarian 35.4%

CCn1cc(-c2ccnc3[nH]c(-c4cccc(CN(C)C)c4)cc23)c(-c2ccc(NC(=O)N(C)C)cc2)n1
active: SR leukemia -15.8% | RPMI-8226 leukemia 3% | SK-OV-3 ovarian -0.688%
inactive: OVCAR-8 ovarian 24.9% | OVCAR-5 ovarian 24.5% | OVCAR-4 ovarian 41.1% | IGROV1 ovarian 26.3% | OVCAR-3 ovarian 48.1% | NCI/ADR-RES ovarian 72.4%

CNC(=O)c1cc(Oc2ccc3nc(NC(=O)Nc4ccc(Cl)c(C(F)(F)F)c4)sc3c2)ccn1
active: OVCAR-8 ovarian -11.1% | OVCAR-4 ovarian -34% | OVCAR-3 ovarian -61.1%
inactive: SR leukemia 22.6% | RPMI-8226 leukemia 61.4% | OVCAR-5 ovarian 30.8% | SK-OV-3 ovarian 12.7% | IGROV1 ovarian 56.8% | NCI/ADR-RES ovarian 11.4%

CC(C)(O)CC(=O)NCCn1ccc2ncnc(Nc3ccc(Oc4cccc(C(F)(F)F)c4)c(Cl)c3)c21
active: SR leukemia 3.05% | OVCAR-8 ovarian 3% | OVCAR-5 ovarian 3.46% | SK-OV-3 ovarian -21% | IGROV1 ovarian -42.6% | NCI/ADR-RES ovarian 9.15%
inactive: RPMI-8226 leukemia 11% | OVCAR-4 ovarian 25.6% | OVCAR-3 ovarian 32.6%

COc1cc2ncnc(Nc3ccc(F)c(Cl)c3)c2cc1NC(=O)/C=C/CN1CCCCC1
active: SR leukemia -14.5% | RPMI-8226 leukemia -31.2% | OVCAR-8 ovarian -38.2% | OVCAR-5 ovarian -22% | OVCAR-4 ovarian -57.5% | SK-OV-3 ovarian -93.5% | IGROV1 ovarian -47.7% | OVCAR-3 ovarian -83.2% | NCI/ADR-RES ovarian -55%

Nc1ccc(S(=O)(=O)O)c2cc(S(=O)(=O)O)cc(O)c12
inactive: SR leukemia 105% | RPMI-8226 leukemia 102% | OVCAR-8 ovarian 105% | OVCAR-5 ovarian 102% | OVCAR-4 ovarian 109% | SK-OV-3 ovarian 101% | IGROV1 ovarian 107% | OVCAR-3 ovarian 113% | NCI/ADR-RES ovarian 105%

C=CCCCC(=O)CCC(=O)OCC1O[C@@H](O[C@@H]2C(O)[C@@H](OC(C)=O)C(C)O[C@H]2O[C@H](CC=C)CCCCC)C(O)[C@@H](OC(=O)/C(C)=C/C)[C@@H]1OC(=O)/C=C/c1ccccc1 (some centres not stated)
inactive: OVCAR-8 ovarian 42.1% | OVCAR-5 ovarian 53.5% | OVCAR-4 ovarian 42.4% | SK-OV-3 ovarian 40.6% | IGROV1 ovarian 35.1% | OVCAR-3 ovarian 26% | HS 578T breast 35.9% | NCI/ADR-RES ovarian 49.2%
active: SR leukemia -12.4% | RPMI-8226 leukemia -1.27%

Cc1cc(C2(c3ccc(O)c(C)c3)OS(=O)(=O)c3ccccc32)ccc1O
inactive: SR leukemia 97.2% | RPMI-8226 leukemia 99.3% | OVCAR-8 ovarian 107% | OVCAR-5 ovarian 110% | OVCAR-4 ovarian 107% | SK-OV-3 ovarian 111% | IGROV1 ovarian 105% | OVCAR-3 ovarian 119% | HS 578T breast 101% | NCI/ADR-RES ovarian 109%

CC1(O)CCC2CC3OC3(C)CCC3OC3(C)C(O)CC1C2(C)C (configuration not stated)
inactive: SR leukemia 104% | RPMI-8226 leukemia 84.4% | OVCAR-8 ovarian 87.3% | OVCAR-5 ovarian 120% | OVCAR-4 ovarian 91.1% | SK-OV-3 ovarian 109% | IGROV1 ovarian 70% | OVCAR-3 ovarian 118% | NCI/ADR-RES ovarian 112%

COc1cc2cc(NCc3ccc(Cl)cc3)nc(C)c2cc1OC
inactive: SR leukemia 18.7% | RPMI-8226 leukemia 14.3% | OVCAR-8 ovarian 40.9% | OVCAR-5 ovarian 41.2% | OVCAR-4 ovarian 82.3% | SK-OV-3 ovarian 68% | IGROV1 ovarian 43% | OVCAR-3 ovarian 49.4% | HS 578T breast 70.5% | NCI/ADR-RES ovarian 33.6%

COc1ccc(Cc2cc(-c3ccccc3C)n[nH]c2=O)cc1
inactive: SR leukemia 103% | RPMI-8226 leukemia 39.9% | OVCAR-8 ovarian 99.9% | OVCAR-5 ovarian 101% | OVCAR-4 ovarian 92.5% | SK-OV-3 ovarian 102% | IGROV1 ovarian 53.7% | OVCAR-3 ovarian 96.4% | HS 578T breast 90.9% | NCI/ADR-RES ovarian 105%

COc1cc2c(Oc3ccc4[nH]c(C)cc4c3F)ncnc2cc1OCCCN1CCCC1
inactive: SR leukemia 84.3% | RPMI-8226 leukemia 110% | OVCAR-8 ovarian 97.1% | OVCAR-5 ovarian 78.4% | OVCAR-4 ovarian 74% | SK-OV-3 ovarian 82.1% | IGROV1 ovarian 46.6% | OVCAR-3 ovarian 87.4% | NCI/ADR-RES ovarian 88.5%
